Bioassay records: PubChem, National Center for Advancing Translational Sciences (NCATS)
An excerpt weighted towards active compounds, which were near 17% of everything screened.
TDP1 block: qHTS Assay for Inhibitors of Tyrosyl-DNA Phosphodiesterase (TDP1) | Potency, µM (highest dose often 130 µM), without a hit: top-dose activity change, negative = inhibition, usual class: inhibitors | actives 0.28% (n = 350,000) | AID 485290, 2010 | recombinant TDP1, AlphaScreen DNA substrate cleavage | Tyrosyl-DNA phosphodiesterase 1 (Homo sapiens), Q9NUW8; also: % is scaled to controls: 0 for no effect and ±100 for the full control effect; nearly all actives have a fitted effect of over 40% in size
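Tdp1 1 nM final; 15 min RT w/ cpd; substrate 15 nM, 5 min; beads 10 ug/ml, 10 min; AlphaScreen read. Neg ctrl: no enzyme.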
ClpP mod: qHTS Assay for Activators of ClpP | AID 651965, 2013 | actives 1.9% (n = 340,000) | Potency, µM (titrated, usually from 57.5 µM), for the others: at the top dose activity change, negative = active | purified B. subtilis ClpP, FRET peptide cleavage, 20 min | ATP-dependent Clp protease proteolytic subunit (Bacillus subtilis (strain 168)), P80244; active = well fitted falling curve with a large enough effect; inconclusive = small, poorly fitted or top-dose-only effect; inactive = no such curve, though single readings can be large or run the other way; also: the source files actives as falling curves though it sought activators and does not explain the sign; nearly all actives have a fitted effect of over 65% in size
Target sequence (P80244 whole entry, looked up): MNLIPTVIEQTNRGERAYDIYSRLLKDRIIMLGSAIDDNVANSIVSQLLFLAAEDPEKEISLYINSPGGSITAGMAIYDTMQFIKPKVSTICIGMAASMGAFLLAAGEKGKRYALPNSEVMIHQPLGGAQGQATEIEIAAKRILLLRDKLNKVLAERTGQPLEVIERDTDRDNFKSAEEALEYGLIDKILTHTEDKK
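FRET quenching reversal measured ClpP activation: 10 microg/mL B. subtilis ClpP at pH 8 with the FRET-FV decapeptide, read at 430 nm after 320 nm excitation. The 20-min minus 0-min signal was scaled between DMSO/no-enzyme wells and ADEP (5.8 microM final).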
DT40 TDP1 CPT: qHTS for Inhibitors of human tyrosyl-DNA phosphodiesterase 1 (TDP1): qHTS in cells in presence of CPT; chicken DT40 Tdp1-/-;hTDP1 cells + 20 nM CPT, ATP luminescence, 48 h; Potency, µM (top dose mostly 46.2 µM), for the others: top-dose activity change, negative = growth inhibition, most hits filed as inhibitors; actives 12% (n = 420,000); AID 686979, 2013; also: % is scaled to controls: 0 for no effect and ±100 for the full control effect; nearly all actives have a fitted effect of over 55% in size
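Cell growth measured by CellTiter-Glo luminescence after a minimum 48 h, 37 C compound exposure with 20 nM CPT in Tdp1-knockout DT40 cells stably expressing hTDP1, seeded 400/well; qHTS titration format.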
DT40 TDP1 no CPT: qHTS for Inhibitors of human tyrosyl-DNA phosphodiesterase 1 (TDP1): qHTS in cells in absence of CPT; DT40 Tdp1-/- hTDP1 cells, no CPT, ATP luminescence, 48 h; Potency, µM (top dose mostly 46.2 µM), for inactives: top-dose activity change, negative = growth inhibition, usual class: inhibitors; actives 15% (n = 420,000); AID 686978, 2013; also: % is scaled to controls: 0 for no effect and ±100 for the full control effect; nearly all actives have a fitted effect of over 55% in size
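No-CPT arm: Tdp1-/-;hTDP1 DT40 cells (400/well) plus compounds, incubated ≥48 hr at 37 °C. Readout CellTiter-Glo luminescence.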
Starred values were filed as active, the others as inactive; ? = inconclusive; / = no result given; [ ] = remark or other dose. Unless noted, calls follow the shape of the dose curve; as a rule, active = well fitted curve in the direction sought with a large enough effect; inconclusive = small, poorly fitted or top-dose-only effect, or another doubt; inactive = no such curve, though single readings can be large; an effect the other way counts as inactive or inconclusive. Potency is read from the fitted curve at half-maximal effect.

SMILES	TDP1 block	ClpP mod	DT40 TDP1 CPT	DT40 TDP1 no CPT
COc1ccc(Cl)cc1C(=O)Nc1ccc2nc(Nc3cccc(Cl)c3)cc(C)c2c1	0.0%	3.7%	20.6µM*	11.6µM*
CCc1ccccc1NC(=O)CN1C(=O)C2CCCN2c2ccc(S(=O)(=O)N(CC)CC)cc21 (configuration not stated)	2.6%	-3.9%	-22.6%	-27.0%
Cc1ccc(CN2CCc3nc(N4CCN(c5ncccn5)CC4)ncc3C2)cc1	6.2%	4.0%	?	?
CCN(CC(=O)NCc1ccc(F)cc1)CC(=O)Nc1ccc(S(=O)(=O)N2CCCC2)cc1	-2.6%	0.3%	-1.3%	-1.6%
CCc1nc2ccc(C(=O)NCCCN(C)C)cn2c1N(CC)CCOC	/	-1.0%	1.5%	1.6%
CN1CCN(S(=O)(=O)c2ccc(Oc3cccc(C(F)(F)F)c3)nc2)CC1	4.6%	0.6%	?	?
CN1CCN(c2cc(-c3ccoc3)ncn2)CC1	/	/	5.4%	-1.6%
CC[C@H](C)[C@@H]1OC(=O)[C@@H](C)[C@@H](CC)NC(=O)[C@H](C)N(C)C(=O)C(C)(C)C(=O)C(C)NC(=O)[C@H](Cc2ccccc2)N(C)C(=O)[C@H](C(C)C)N(C)C(=O)CNC(=O)[C@H](CC(C)C)N(C)C(=O)CNC1=O (some centres not stated)	/	1.4%	0.13µM*	0.184µM*
Cc1ccc2nc(-c3ccc(C)o3)c(Nc3ccc(Cl)cc3)n2c1	1.9%	14.1µM*	?	?
N#C/C(=C\c1ccc(OCC(N)=O)cc1)S(=O)(=O)c1ccccc1	2.7%	-5.1%	0.8%	-2.0%
CC(C)c1ccc(C(=O)NC(=S)Nc2ccc3[nH]c(=O)[nH]c3c2)cc1	8.2%	/	-1.6%	?
COc1cc(NC(=O)c2oc3ccccc3c2C)ccc1NC(=O)c1ccco1	7.8%[0.0935 µM]	/	?	18.4µM*
C#CCOc1c(Br)cc(/C=N/O)cc1OCC	2.5%	1.2%	-16.7%	29.1µM*
COc1ccc(C(=O)N2CCC(C(=O)Nc3ccc4c(c3)OCO4)CC2)cc1	-1.2%	-2.9%	-8.8%	-10.4%
Cc1ccc(C)c(N2CCN(CCCNC(=O)c3ccc4nc(N5CCCCC5)sc4c3)CC2)c1	2.5%	-12.1%	18.4µM*	10.3µM*
COc1ccccc1CN1CCN(C2CCN(C(=O)NC(C)C)CC2)C(=O)C1=O	-8.8%	0.0%	-10.8%	0.1%
O=c1cc(CN(Cc2ccccc2)Cc2ccccc2)c2c(ccc3ccccc32)o1	/	-17.0%	29.1µM*	?
CCCOc1ccc(C(=O)NNC(=S)NC(=O)c2cc(-c3ccc(Cl)cc3)nc3ccccc23)cc1	13.1%	0.5%	23.1µM*	11.6µM*
COc1ccc(-c2nc(NC(=O)C3CC(=O)N(Cc4ccco4)C3)sc2C)cc1 (configuration not stated)	7.5%	-3.1%	16.4µM*	11.6µM*
Cc1ccc(NC(=O)c2ccccc2NS(=O)(=O)c2ccc(Cl)s2)cc1S(=O)(=O)N1CCOCC1	2.7%	-3.1%	13µM*	11.6µM*
C=C(C)Cn1c(SCC(=O)Nc2cc(C)ccc2C)nc2sc3c(c2c1=O)CCCC3	/	-1.0%	?	?
Cc1ccn2c(NC3CCCC3)c(-c3cccs3)nc2c1	4.8%	/	14.6µM*	23.1µM*
Cc1ccc(C2=NN3C(=O)c4ccccc4C3C2)cc1 (configuration not stated)	0.0%	0.1%	-29.9%	?
COC(=O)C1=CN(c2cc(C)cc(C)c2)C=C(C(=O)OC)C1c1cccc(F)c1	-15.9%	3.6%	18.4µM*	13µM*
Cc1cc(O)c(CN2CCN(S(=O)(=O)c3cccs3)CC2)cc1C(C)C	0.2%	-1.9%	23.1µM*	?
SMILES	TDP1 block	ClpP mod	DT40 TDP1 CPT	DT40 TDP1 no CPT
CCCOC(=O)C1=C(C)NC(=O)NC1c1cccc2ccccc12 (configuration not stated)	2.3%	-4.2%	?	?
O=S(=O)(Nc1c(O)ccc2ccccc12)c1ccccc1	/	-14.4%	?	16.4µM*
O=c1cnc2cncnc2n1Cc1ccccc1	/	/	5.8µM*	7.31µM*
COc1cc(/C=N/Nc2nc(=O)[nH]nc2C)cc([N+](=O)[O-])c1O	3.7%	0.8%	-1.6%	-15.9%
CCNC(=S)NC1CC2CCC(C1)N2Cc1ccccc1 (configuration not stated)	-1.1%	-2.4%	-21.8%	-14.9%
CC(C)(C)C(=O)OCOC(=O)C1N2C(=O)CC2S(=O)(=O)C1(C)C (configuration not stated)	/	/	5.2%	-1.7%
CC[C@@H]1OC(=O)[C@H](C)[C@H](O[C@@H]2C[C@](C)(OC)[C@H](O)[C@H](C)O2)[C@H](C)[C@H](O[C@@H]2O[C@@H](C)C[C@@H](N(C)C)[C@@H]2O)[C@](C)(O)C[C@H](C)C(=O)[C@H](C)[C@H](O)[C@]1(C)O	3.9%[56.1 µM]	/	/	/
CCNc1nc(NC#N)nc(SCC(=O)OCC)n1	0.0%	-0.6%	4.6%	0.6%
O=c1[nH]c(COc2ccccc2)nc2ccccc12	/	-2.3%	20.6µM*	?
Cc1ccccc1OCCC(=O)Nc1ccc(S(=O)(=O)N2CCCC2)cc1	/	0.7%	20.6µM*	14.6µM*
COc1ccc(C(c2nnnn2Cc2ccccc2)N2CCN(c3nc4ccccc4s3)CC2)cc1OC (configuration not stated)	3.3%	-3.7%	?	18.4µM*
O=C(C1CCCN(S(=O)(=O)c2ccc(Cl)cc2)C1)N(Cc1cccs1)C1CC1 (configuration not stated)	5.6%	-2.4%	?	18.4µM*
CCOC(=O)c1ccccc1NC(=O)CN(c1ccc(OCC)cc1)S(C)(=O)=O	0.0%	/	/	/
O=C1CC(/C=C/c2ccncc2)=Nc2ccccc2N1	5.8%	-1.1%	5.8µM*	5.8µM*
O=c1cnc2cncnc2n1Cc1ccc(F)cc1	/	/	4.11µM*	4.11µM*
Cc1cc(OCC(=O)N(Cc2sccc2C)C2CCS(=O)(=O)C2)ccc1Cl (configuration not stated)	4.9%	0.6%	?	?
CCOc1ccc(/C=C/[N+](=O)[O-])c2ccccc12	9.8%	-0.5%	2.91µM*	2.91µM*
CCNc1ncc2nc(-c3ccc(F)cc3)c(=O)n(C)c2n1	/	/	?	-24.0%
COc1cccc(CN2CCC2(C)C(=O)Nc2ccc(C)cc2)c1F (configuration not stated)	/	-0.7%	16.4µM*	23.1µM*
Clc1ccc(OCc2nc3ccccc3n2Cc2ccccc2)c(Cl)c1	4.8%[12.3 µM]	-17.1%	?	?
